Where “and” joins values, the source holds several entries; their conditions need not be identical. Equal entries are not always repeated. Records with an inconclusive call do not appear. For part of these data: Measured potencies and affinities stand elsewhere. Calls of active or inactive are those of the source.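 The calls were made as follows, unless noted: active = thallium flux through the channel raised or lowered by more than 3 SD from vehicle-only wells, actives on both sides; inactive = the rest.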
Tests used:
[1] = hESC survival regulators, cell-based (AID 493140; call rule not given here;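 also: cells exposed to compounds for four days before counting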); details: human embryonic stem cell survival screen; stronger effect = higher value
[2] = modulation of C. elegans fzo-1 (AID 1259413; call rule not given here;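 also: fzo-1 mutant C. elegans worms in liquid wells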); details: C. elegans fzo-1 modulator screen, mean read-out; stronger effect = higher value
[3] = growth inhibition of DIPG glioma cells, dose response, cell-based, JHH-DIPG-1, MIPE4.0, CellTiter-Glo, qHTS (AID 1347062; cut-off not given, nearly all actives have AC50 up to about 27 µM;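 as to AC50: cells exposed to compound for two days before readout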); details: JHH-DIPG-1 viability, CellTiter-Glo ATP luminescence
[4] = SU-DIPG-XXV glioma cell viability, MIPE5.0 library, qHTS (AID 1347068; cut-off not given, nearly all actives have IC50 up to about 30 µM)
[5] = phospholipid biosynthesis inhibitors in animal cells, primary screen, cell-based, LOPAC library, screen 4 (AID 1347384; call rule not given here); details: phospholipid biosynthesis inhibition screen, at 10 µM
[6] = tested on: F380Y; assay: modulators of BK channel variants, profiling panel, selectivity assay, cell-based, U2OS BacMam, thallium flux, beta subunits (AID 1259406); details: at 30 µM;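 also: initial slope of Thallos dye fluorescence rise after thallium is added; log ratio against the mean of 0.3% DMSO vehicle wells on the same plate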
[7] = tested on: F380Y/beta1; assay: as above; details: at 30 µM
[8] = tested on: F380Y/beta2Delta; assay: as above; details: at 30 µM
[9] = tested on: F380Y/beta4; assay: as above; details: at 30 µM
[10] = target: Calcium-activated potassium channel subunit alpha-1 (Homo sapiens) + Leucine-rich repeat-containing protein 26 (Homo sapiens) (UniProt Q12791+Q2I0M4); assay: as above; details: F380Y/Slo1WT/gamma1, at 30 µM
[11] = tested on: R275C; assay: as above; details: at 30 µM
[12] = tested on: R275C/beta1; assay: as above; details: at 30 µM
[13] = tested on: R275C/beta2Delta; assay: as above; details: at 30 µM
[14] = tested on: R275C/beta4; assay: as above; details: at 30 µM
[15] = tested on: R275C/Slo1WT/beta2; assay: as above; details: at 30 µM
[16] = rescue of polyQ-huntingtin neuronal dysfunction in worms, whole organism, C. elegans mechanosensory neurons, N-terminal huntingtin (AID 1599); details: touch response, stronger effect = higher value
[17] = sensitizers of A549 cells to miR-34 induction, primary screen, imaging, A549 dox-inducible miR-34, nuclei and caspase counts (AID 1347080;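 active = compounds whose cell count with miR-34 switched on is under 0.7 times the count with it off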); details: A549 miR-34 inducible, Hoechst nuclei count, 48 h
[18] = LFS_MB_P medulloblastoma growth inhibition, cell-based, chromothripsis tumors, cisplatin or BGB combos (AID 1671449; in the data active = inhibition above about 80%;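 also: cells exposed for 96 hours; 0% = vehicle DMSO and 100% = killing by high DMSO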); details: LFS_MB_P medulloblastoma cells
[19] = HDN33 neuroblastoma growth inhibition, cell-based, chromothripsis tumors, cisplatin or BGB combos (AID 1671450; in the data active = inhibition above about 80%;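 also: cells exposed to compound for four days; 0% = vehicle DMSO and 100% = cell killing by high DMSO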); details: HDN33 neuroblastoma cells, stronger effect = higher value
[20] = HTB85 osteosarcoma cell growth inhibition, synergistic combos for chromothripsis tumors, BGB or cisplatin IC20 combos (AID 1671453; in the data active = inhibition above about 80%;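 also: cells exposed for 96 hours before readout; 0% = vehicle DMSO and 100% = high DMSO killing control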); details: HTB85 osteosarcoma cells, drug combinations, stronger effect = higher value

Sequence of Calcium-activated potassium channel subunit alpha-1 (Homo sapiens) + Leucine-rich repeat-containing protein 26 (Homo sapiens) (Q2I0M4 whole entry, looked up, one chain of several): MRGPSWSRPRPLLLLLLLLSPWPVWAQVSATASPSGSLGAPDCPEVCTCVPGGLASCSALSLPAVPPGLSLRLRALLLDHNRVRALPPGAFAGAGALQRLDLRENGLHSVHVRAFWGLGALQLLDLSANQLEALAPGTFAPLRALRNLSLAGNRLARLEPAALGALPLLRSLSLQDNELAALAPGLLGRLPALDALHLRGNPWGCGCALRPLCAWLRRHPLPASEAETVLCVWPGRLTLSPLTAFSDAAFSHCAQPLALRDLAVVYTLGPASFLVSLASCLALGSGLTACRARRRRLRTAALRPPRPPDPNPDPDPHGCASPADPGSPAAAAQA

CN(C)CCCN1c2ccccc2CCc2ccc(Cl)cc21
active: AC50 [3] 9.35 µM | log fold change Tl+ flux [9] 0.151 | log fold change Tl+ flux [14] 0.278
inactive: survival [1] 4.17 | mean signal [2] 222 | outcome [4] | outcome [5] | log fold change Tl+ flux [6] -0.0375 | log fold change Tl+ flux [7] -0.109 | log fold change Tl+ flux [8] -0.0656 | log fold change Tl+ flux [10] -0.0105 | log fold change Tl+ flux [11] 0.0284 | log fold change Tl+ flux [12] 0.00748 | log fold change Tl+ flux [13] -0.0594 | log fold change Tl+ flux [15] -0.0809

N=C(N)c1ccc(OCCCCCOc2ccc(C(=N)N)cc2)cc1
0: rescue above control [16]
4130 and 4260 and 6460: cell count ([17]; measured here: total cells with miR-34 induction, stronger effect = lower value)
inactive: survival [1] 0.583 | outcome [3] | fold change ([17]; stronger effect = lower value, cell number ratio, induced over uninduced) 0.873 and 0.95 and 1.08 | outcome [5]
4730 and 4480 and 6000: cell count ([17]; measured here: total cells without miR-34 induction)
1.42 and 0.678 and 1.37: fold change ([17]; measured here: relative caspase fold change +Dox/-Dox)

Oc1ccc(/C=C/c2cc(O)cc(O)c2)cc1
inactive: survival [1] 13.8 | mean signal [2] 256 | outcome [3] | outcome [5] | log fold change Tl+ flux [6] 0.101 | log fold change Tl+ flux [10] 0.0893 | log fold change Tl+ flux [11] 0.00518 | log fold change Tl+ flux [15] 0.0308
active: log fold change Tl+ flux [7] 0.199 | log fold change Tl+ flux [8] 0.155 | log fold change Tl+ flux [9] 0.154 | log fold change Tl+ flux [12] 0.139 | log fold change Tl+ flux [13] 0.139 | log fold change Tl+ flux [14] 0.092

CN1C(C(=O)Nc2ccccn2)=C(O)c2ccccc2S1(=O)=O
9.46: rescue above control [16]
inactive: survival [1] 20 | mean signal [2] 261 | outcome [3] | outcome [4] | outcome [5] | log fold change Tl+ flux [6] 0.0868 | log fold change Tl+ flux [7] 0.0287 | log fold change Tl+ flux [8] 0.0109 | log fold change Tl+ flux [9] -0.0159 | log fold change Tl+ flux [10] 0.00877 | log fold change Tl+ flux [11] 0.0414 | log fold change Tl+ flux [12] 0.0251 | log fold change Tl+ flux [13] -0.00889 | log fold change Tl+ flux [14] 0.00622 | log fold change Tl+ flux [15] -0.000416

CC1=C(CC(=O)O)c2cc(F)ccc2/C1=C\c1ccc(S(C)=O)cc1 (centres undefined)
inactive: mean signal [2] 230 | outcome [4] | outcome [5] | log fold change Tl+ flux [6] 0.0356 | log fold change Tl+ flux [7] 0.0787 | log fold change Tl+ flux [8] 0.0561 | log fold change Tl+ flux [9] 0.0346 | log fold change Tl+ flux [10] 0.0386 | log fold change Tl+ flux [11] -0.0121 | log fold change Tl+ flux [12] -0.0305 | log fold change Tl+ flux [13] -0.0296 | log fold change Tl+ flux [14] 0.044 | log fold change Tl+ flux [15] 0.0257
-1.24: rescue above control [16]

CCN(CC)CCCC(C)Nc1c2ccc(Cl)cc2nc2ccc(OC)cc12 (centres undefined)
113%: inhibition ([18]; measured here: combination with cisplatin, at 5 µM, stronger effect = higher value)
6.94%: inhibition ([18]; measured here: combination with BGB IC40, at 0.05 µM)
-29.7%: inhibition ([19]; measured here: with cisplatin IC20 combination, at 0.5 µM)
-9.01%: inhibition ([19]; measured here: with BGB IC20 combination, at 0.5 µM)
26.7: rescue above control [16]
13.9%: inhibition ([18]; measured here: combination with BGB IC20, at 0.005 µM)
inactive: outcome [5] | inhibition ([18]; at 0.5 µM, stronger effect = higher value) -9.53% | inhibition ([19]; at 0.5 µM) -12.9% | inhibition ([20]; at 0.5 µM) -23.3%
99.8%: inhibition ([19]; BGB combo, at 5 µM) | inhibition ([19]; cisplatin combo, at 5 µM) | inhibition ([19]; single agent, at 5 µM) | inhibition ([20]; measured here: with BGB IC20, at 5 µM)
-29.9%: inhibition ([18]; measured here: combination with cisplatin, at 0.5 µM, stronger effect = higher value)
-27.3%: inhibition ([20]; measured here: with BGB IC20, at 0.5 µM)
99.9%: inhibition ([20]; measured here: with cisplatin IC20, at 5 µM) | inhibition ([20]; single agent, at 5 µM)
-38%: inhibition ([20]; measured here: with cisplatin IC20, at 0.5 µM)
18.9%: inhibition ([18]; measured here: combination with BGB IC40, at 0.005 µM)

Cc1noc(NS(=O)(=O)c2ccc(N)cc2)c1C
-13: rescue above control [16]
inactive: survival [1] 8.25 | mean signal [2] 256 | outcome [3] | log fold change Tl+ flux [6] 0.00425 | log fold change Tl+ flux [7] -0.0556 | log fold change Tl+ flux [8] 0.028 | log fold change Tl+ flux [9] -0.0245 | log fold change Tl+ flux [10] 0.0135 | log fold change Tl+ flux [11] -0.023 | log fold change Tl+ flux [12] -0.0138 | log fold change Tl+ flux [13] 0.00261 | log fold change Tl+ flux [14] -0.0229 | log fold change Tl+ flux [15] -0.0743

c1ccc(CC2=NCCN2)cc1
-6.48: rescue above control [16]
inactive: survival [1] 21.6 | mean signal [2] 271 | log fold change Tl+ flux [6] 0.00977 | log fold change Tl+ flux [7] 0.0105 | log fold change Tl+ flux [8] -0.0174 | log fold change Tl+ flux [9] -0.03 | log fold change Tl+ flux [10] -0.0313 | log fold change Tl+ flux [11] -0.0482 | log fold change Tl+ flux [12] 0.0322 | log fold change Tl+ flux [13] -0.00877 | log fold change Tl+ flux [14] 0.0215 | log fold change Tl+ flux [15] 0.0521

From PubChem BioAssay
